Screening results: PubChem BioAssay, several laboratories
Only some compounds are listed: those with a hit (about 0.63% of all), similar ones and a draw of the others.
Platelet DG rel = platelet dense granule release activity; AID 1663; 300,000 compounds, 0.22% hits; human platelet-rich plasma, SFLLRN dense granule ATP release, luminescence; inhibition, %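 (compounds screened at 7.5 µM in platelet-rich plasma)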;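 active means mean replicate score, as percent of positive control, at or above 50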
NTR1 ag = activates human neurotensin receptor 1; NTR1-U2OS beta-arrestin-GFP spot imaging, agonist mode; 330,000 compounds, 0.17% hits; P30989; activation, % at 20 µM;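 active means activation at or above 40% of the spot to cytoplasm intensity ratio, with at least 20 cells analyzed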;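 further: 0% = DMSO without peptide and 100% = 100 nM NTR1 peptide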
Target sequence (P30989 whole entry, looked up): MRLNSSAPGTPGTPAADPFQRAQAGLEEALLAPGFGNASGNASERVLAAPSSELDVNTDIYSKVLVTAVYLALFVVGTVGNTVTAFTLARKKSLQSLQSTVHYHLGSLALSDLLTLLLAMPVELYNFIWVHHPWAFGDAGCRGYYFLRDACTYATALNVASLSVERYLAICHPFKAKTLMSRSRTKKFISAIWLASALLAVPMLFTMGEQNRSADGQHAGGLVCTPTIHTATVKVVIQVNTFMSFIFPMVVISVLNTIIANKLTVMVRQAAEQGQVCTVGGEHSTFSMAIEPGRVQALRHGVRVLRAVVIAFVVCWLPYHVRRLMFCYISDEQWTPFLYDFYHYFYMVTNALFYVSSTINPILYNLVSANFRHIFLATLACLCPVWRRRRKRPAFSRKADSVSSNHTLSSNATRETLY
HIF act = HIF pathway transcriptional activation; U2OS HRE-luciferase reporter, luminescence; normalized: DMSO 0%, desferrioxamine 100%; activation, % at 7.5 µM (by protocol); 300,000 compounds, 0.32% hits; AID 1910;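 active means mean activation of at least 10% of the iron chelator positive control signal, with at least half of replicates also reaching 10%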
NTR1 ag confirm = confirmation of agonists of human NTR1 | shares compounds with NTR1 ag | NTR1-U2OS beta-arrestin-GFP translocation imaging | activation, % at 20 µM | 480 compounds, 38% hits;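 active means mean activation at 20 µM of at least 40%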;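 further: 0% = DMSO without peptide and 100% = 100 nM NTR1 peptide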
Active calls of the source: *; . = not tested or not shown.

SMILES	Platelet DG rel	NTR1 ag	HIF act	NTR1 ag confirm
COc1ccc(NC(=O)[C@@H](NC(=O)N2C[C@H]3C[C@@H](C2)c2cccc(=O)n2C3)C(C)C)cc1	-1	-1	1	.
COc1ccccc1OCC#CCN1CCOCC1	0	4	0	.
O=C1NC(=O)C(=Cc2ccc(SC3CCCCC3)o2)C(=O)N1	-5	50*	0	68*
NS(=O)(=O)c1ccc(-c2ccc(C=C3C(=O)NC(=O)NC3=O)o2)cc1	-4	-1	0	.
Cn1c(O)c(/C=C2\C=Nc3ccc(Br)cc32)c(=O)n(C)c1=O	4	3	-1	.
CC(C)CCNC(=O)c1c(N)n(CC2CCCO2)c2nc3ccccc3nc12 (centres undefined)	-4	43*	-1	30
CN(C)c1ccc(-[n+]2c(-c3ccccc3)cc(-c3ccccc3)cc2-c2ccccc2)cc1	1	31	0	.
Cc1ccc(-c2cc(-c3ccccc3)cc(-c3ccccc3)[n+]2-c2ccccc2)cc1	0	50*	-1	82*
O=C(c1cc(S(=O)(=O)N2CCC3(CC2)OCCO3)ccc1F)N1CCC2(CC1)OCCO2	5	1	0	.
c1ccc(-c2cc(-c3ccccc3)[n+](-c3ccccc3)c(-c3ccccc3)c2)cc1	9	67*	1	65*
CCN1CCN(c2cc(N3CCCC3)c(F)cc2[N+](=O)[O-])CC1	10	-2	0	.
Clc1ccc(OCC#CCN2CCCC2)cc1	3	1	3	.
CCC(C)NC(=O)c1c(N)n(CC2CCCO2)c2nc3ccccc3nc12 (centres undefined)	3	14	-1	.
Cc1ccc(-c2cc(-c3ccc(C)cc3)[n+](-c3ccccc3)c(-c3ccc(C)cc3)c2)cc1	7	34	-1	.
